Measured values from PubChem BioAssay (NCI).
Compounds without any hit were thinned out: in the full panel of roughly 83,000, 20% have a hit.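 Results are percent growth after 48 hours of single-concentration exposure. 100 means growth as in untreated cells, lower positive values show inhibition; negative values down to -100 show cell death.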 Calls of active or inactive are those of the source. Rule for the calls: active = growth percent below 10; inactive = the rest.

Assays:
Experiment in all cases: NCI-60 one-dose screen, 48 h (100 = growth as untreated, 0 = no growth, -100 = all killed)
Settings in all cases: 10 µM unless noted
RPMI-8226 leukemia = test system: RPMI-8226 leukemia
OVCAR-8 ovarian = test system: OVCAR-8 ovarian
OVCAR-5 ovarian = test system: OVCAR-5 ovarian
OVCAR-4 ovarian = test system: OVCAR-4 ovarian
SK-OV-3 ovarian = test system: SK-OV-3 ovarian
IGROV1 ovarian = test system: IGROV1 ovarian
OVCAR-3 ovarian = test system: OVCAR-3 ovarian
HS 578T breast = test system: HS 578T breast
NCI/ADR-RES ovarian = test system: NCI/ADR-RES ovarian
T-47D breast = test system: T-47D breast

Measured: growth

COc1cc(-c2csc(NC(=O)Nc3cc(Cl)cc(Cl)c3)n2)cc(OC)c1OC
active: OVCAR-8 ovarian 9.3% | OVCAR-4 ovarian -81.4% | IGROV1 ovarian -59.4% | OVCAR-3 ovarian -85.9% | HS 578T breast -18.2% | NCI/ADR-RES ovarian 5.24% | T-47D breast -41.5%
inactive: RPMI-8226 leukemia 13.7% | OVCAR-5 ovarian 39.1% | SK-OV-3 ovarian 14.9%

CCN(CC)CC#CCOC(=O)[C@]1(C)CCC[C@]2(C)[C@H]3C[C@H]4C(C(C)C)=C[C@]3(CC[C@H]21)[C@@H]1C(=O)CCC(=O)[C@@H]14
inactive: RPMI-8226 leukemia 17.5% | OVCAR-8 ovarian 39.6% | OVCAR-5 ovarian 62.4% | OVCAR-4 ovarian 36.4% | SK-OV-3 ovarian 77.8% | IGROV1 ovarian 64.2% | OVCAR-3 ovarian 58.5% | HS 578T breast 69.3% | NCI/ADR-RES ovarian 45.7% | T-47D breast 35.5%

O=C(Nc1ccccc1)NS(=O)(=O)c1c[nH]c(=S)[nH]c1=O
inactive: RPMI-8226 leukemia 103% | OVCAR-8 ovarian 94.9% | OVCAR-5 ovarian 113% | OVCAR-4 ovarian 105% | SK-OV-3 ovarian 69.9% | IGROV1 ovarian 106% | OVCAR-3 ovarian 110% | HS 578T breast 108% | NCI/ADR-RES ovarian 104% | T-47D breast 75.1%

c1cc(CNC23CC4CC(CC(C4)C2)C3)cc(C[N+](Cc2cccc(CNC34CC5CC(CC(C5)C3)C4)c2)(Cc2cccc(CNC34CC5CC(CC(C5)C3)C4)c2)Cc2cccc(CNC34CC5CC(CC(C5)C3)C4)c2)c1 (centres undefined)
inactive: OVCAR-4 ovarian 29.5% [42 µM] | SK-OV-3 ovarian 61.9% [42 µM] | IGROV1 ovarian 10.9% [42 µM] | HS 578T breast 58.2% [42 µM] | NCI/ADR-RES ovarian 21.5% [42 µM] | T-47D breast 24% [42 µM]
active: RPMI-8226 leukemia -11.6% [42 µM] | OVCAR-8 ovarian 7.24% [42 µM] | OVCAR-5 ovarian 7.78% [42 µM] | OVCAR-3 ovarian -26.9% [42 µM]

Nc1ccccc1NC(=O)c1ccc(CSc2nc(N3CCOCC3)c3cccn3n2)cc1
active: RPMI-8226 leukemia -4.81% | SK-OV-3 ovarian 6.2% | OVCAR-3 ovarian 1.87% | NCI/ADR-RES ovarian 3.65% | T-47D breast -1.13%
inactive: OVCAR-8 ovarian 15.9% | OVCAR-5 ovarian 29.5% | OVCAR-4 ovarian 42% | IGROV1 ovarian 21.5% | HS 578T breast 23.1%

C=C(C)[C@@H]1CC[C@]2(C(=O)OCCOCCOCC[P+](c3ccccc3)(c3ccccc3)c3ccccc3)CC[C@]3(C)[C@H](CC[C@@H]4[C@@]5(C)CC[C@H](OC(C)=O)C(C)(C)[C@@H]5CC[C@]43C)[C@@H]12
active: RPMI-8226 leukemia -63.9% | OVCAR-8 ovarian -78.2% | OVCAR-5 ovarian -86.2% | OVCAR-4 ovarian -82.1% | SK-OV-3 ovarian -94.5% | IGROV1 ovarian -83.9% | OVCAR-3 ovarian -95.8% | HS 578T breast -48.3% | NCI/ADR-RES ovarian 4.3% | T-47D breast -76.7%

Nc1cccc(C(=O)Nc2ccc3c(O)c(N=Nc4ccc(N=Nc5ccc(S(=O)(=O)O)cc5)cc4)c(S(=O)(=O)O)cc3c2)c1
inactive: RPMI-8226 leukemia 98.2% | OVCAR-8 ovarian 107% | OVCAR-5 ovarian 109% | OVCAR-4 ovarian 94.3% | SK-OV-3 ovarian 101% | IGROV1 ovarian 97.8% | OVCAR-3 ovarian 102% | HS 578T breast 103% | NCI/ADR-RES ovarian 112% | T-47D breast 83.8%

COC(=O)CCc1n(Cc2ccc3ccccc3c2)c2ccccc2[n+]1Cc1ccc2ccccc2c1
inactive: OVCAR-5 ovarian 18% | SK-OV-3 ovarian 10.8% | HS 578T breast 25% | NCI/ADR-RES ovarian 100%
active: RPMI-8226 leukemia -21.3% | OVCAR-8 ovarian 6.77% | OVCAR-4 ovarian 7.13% | IGROV1 ovarian -26.4% | OVCAR-3 ovarian -14.2% | T-47D breast -0.425%

CC(=O)OCC1SC(OC(C)=O)C(NC(=O)/C=C/CCl)C(OC(C)=O)C1OC(C)=O (centres undefined)
inactive: RPMI-8226 leukemia 95.2% | OVCAR-8 ovarian 98.2% | OVCAR-5 ovarian 148% | OVCAR-4 ovarian 101% | SK-OV-3 ovarian 86.4% | IGROV1 ovarian 105% | OVCAR-3 ovarian 102% | HS 578T breast 93.5% | NCI/ADR-RES ovarian 103% | T-47D breast 90.6%

C=C1C(=O)O[C@H]2[C@H]1CC/C(C=Nc1c(N)cc(C(F)(F)F)cc1Br)=C\CC[C@@]1(C)O[C@@H]21
inactive: OVCAR-5 ovarian 42.8% | OVCAR-4 ovarian 55.3% | SK-OV-3 ovarian 83.1%
active: RPMI-8226 leukemia -23.4% | OVCAR-8 ovarian -8.6% | IGROV1 ovarian -9.71% | OVCAR-3 ovarian -91.9% | HS 578T breast 6.58% | NCI/ADR-RES ovarian 9.14% | T-47D breast -16.3%

CCCCc1n(Cc2ccc3ccccc3n2)cc[n+]1Cc1ccc2ccccc2c1
active: RPMI-8226 leukemia -7.1% | OVCAR-8 ovarian 2.38% | SK-OV-3 ovarian -14% | IGROV1 ovarian -14.7% | OVCAR-3 ovarian 5.59% | T-47D breast -0.345%
inactive: OVCAR-5 ovarian 24% | OVCAR-4 ovarian 28.6% | HS 578T breast 16.6% | NCI/ADR-RES ovarian 101%

COC(=O)/C=C1\SC(=Nc2ccc(F)cc2)N(CCc2c[nH]c3ccccc23)C1=O
inactive: RPMI-8226 leukemia 93.8% | OVCAR-8 ovarian 87.5% | OVCAR-5 ovarian 110% | OVCAR-4 ovarian 106% | SK-OV-3 ovarian 102% | IGROV1 ovarian 98.5% | OVCAR-3 ovarian 104% | HS 578T breast 108% | NCI/ADR-RES ovarian 95.8% | T-47D breast 91.3%

CC1(C)CC[C@]2(c3nnc(-c4ccncc4)o3)CC[C@]3(C)C(=CC[C@@H]4[C@@]5(C)CCC(=O)C(C)(C)[C@@H]5CC[C@]43C)[C@@H]2C1
inactive: RPMI-8226 leukemia 62.4% | OVCAR-8 ovarian 81.1% | OVCAR-5 ovarian 99.9% | OVCAR-4 ovarian 89.2% | SK-OV-3 ovarian 104% | IGROV1 ovarian 93.2% | OVCAR-3 ovarian 80.8% | HS 578T breast 98.6% | NCI/ADR-RES ovarian 97.2% | T-47D breast 65.9%

C=C(C)[C@@H]1CCC=C2CC[C@]3(C)[C@H](CC[C@@H]4[C@@]5(C)CCCNC(C)(C)[C@@H]5CC[C@]43C)[C@H]21
inactive: OVCAR-5 ovarian 56.4% | OVCAR-4 ovarian 36.7% | SK-OV-3 ovarian 112% | IGROV1 ovarian 23.5% | OVCAR-3 ovarian 41.2% | HS 578T breast 97.2% | NCI/ADR-RES ovarian 55.1% | T-47D breast 60.2%
active: RPMI-8226 leukemia -11.9% | OVCAR-8 ovarian 3.48%

[2H]c1cc2c(c([2H])c1F)/C(=C/c1[nH]c(C)c(C(=O)NCCN(CC)CC)c1C)C(=O)N2
inactive: RPMI-8226 leukemia 30.2% | OVCAR-8 ovarian 63.1% | OVCAR-5 ovarian 28.7% | OVCAR-4 ovarian 40.6% | SK-OV-3 ovarian 14.5% | IGROV1 ovarian 30.4% | OVCAR-3 ovarian 73.3% | HS 578T breast 44.9% | NCI/ADR-RES ovarian 65.7% | T-47D breast 68.7%

Cc1cccc(NC(=O)c2sc3nc4c(cc3c2N)CN(Cc2ccccc2)CC4)c1C
active: OVCAR-3 ovarian -21.3%
inactive: RPMI-8226 leukemia 26.8% | OVCAR-8 ovarian 34.3% | OVCAR-5 ovarian 57.4% | OVCAR-4 ovarian 61.7% | SK-OV-3 ovarian 42.2% | IGROV1 ovarian 48.5% | HS 578T breast 30.8% | NCI/ADR-RES ovarian 20.2% | T-47D breast 53%

C#C[C@@]1(O)[C@@H](CO)O[C@@H](n2cc(-c3ccco3)c3c(N)ncnc32)[C@@H]1O
active: IGROV1 ovarian -11.6% | T-47D breast -17.2%
inactive: RPMI-8226 leukemia 80.3% | OVCAR-8 ovarian 65.9% | OVCAR-5 ovarian 66.9% | OVCAR-4 ovarian 61.2% | SK-OV-3 ovarian 26.3% | OVCAR-3 ovarian 80.3% | HS 578T breast 49.8% | NCI/ADR-RES ovarian 61.7%

Cc1cc(Nc2nc(SCc3ccc(C(=O)Nc4ccc(F)cc4N)cc3)nn3cccc23)n[nH]1
inactive: RPMI-8226 leukemia 13.1% | OVCAR-8 ovarian 15.4% | OVCAR-5 ovarian 52.3% | OVCAR-4 ovarian 40.8% | SK-OV-3 ovarian 17.9% | IGROV1 ovarian 33.6% | OVCAR-3 ovarian 11.4% | HS 578T breast 37.4% | NCI/ADR-RES ovarian 30.2% | T-47D breast 62.1%

N#Cc1c(-c2ccc(Cl)cc2)cc(-c2cc3ccccc3o2)nc1SCC(=O)c1ccc(Cl)cc1
inactive: RPMI-8226 leukemia 83.6% | OVCAR-8 ovarian 104% | OVCAR-5 ovarian 88.4% | OVCAR-4 ovarian 104% | SK-OV-3 ovarian 103% | IGROV1 ovarian 71.5% | OVCAR-3 ovarian 104% | HS 578T breast 96.3% | NCI/ADR-RES ovarian 97.9% | T-47D breast 108%

CCn1cc(C(=O)O)c(=O)c2cc(F)c(N3CCN(CC(=O)Nc4ccc(/C(C)=N/OC)cc4)CC3)cc21
inactive: RPMI-8226 leukemia 105% | OVCAR-8 ovarian 92.3% | OVCAR-5 ovarian 101% | OVCAR-4 ovarian 103% | SK-OV-3 ovarian 85.1% | IGROV1 ovarian 94.6% | OVCAR-3 ovarian 97.6% | HS 578T breast 94.7% | NCI/ADR-RES ovarian 97.8% | T-47D breast 70.3%

CCOC(=O)c1c(C)nc2c(c1N)CC(=O)N2CCc1ccccc1
active: RPMI-8226 leukemia -6.34%
inactive: OVCAR-8 ovarian 24.3% | OVCAR-5 ovarian 53.3% | OVCAR-4 ovarian 62.8% | SK-OV-3 ovarian 45.6% | IGROV1 ovarian 28.7% | OVCAR-3 ovarian 35.4% | HS 578T breast 41.1% | NCI/ADR-RES ovarian 30.1% | T-47D breast 53.9%

COC(=O)/C=C/c1cc(OC)c2c(c1)[C@@H](C(=O)OC)[C@H](c1ccc(OC)c(OC)c1)O2
inactive: RPMI-8226 leukemia 12.6% | OVCAR-8 ovarian 30.8% | OVCAR-5 ovarian 77% | OVCAR-4 ovarian 42.6% | SK-OV-3 ovarian 66.8% | IGROV1 ovarian 43.2% | HS 578T breast 37.5% | NCI/ADR-RES ovarian 16.6% | T-47D breast 33.1%
active: OVCAR-3 ovarian -15.8%

COc1cc(NC(=O)Nc2cnc(Nc3ccc(N4CCOCC4)cc3)nc2Oc2ccc(C(F)(F)F)cc2)cc(OC)c1
inactive: RPMI-8226 leukemia 92.5% | OVCAR-8 ovarian 100% | OVCAR-5 ovarian 116% | OVCAR-4 ovarian 111% | SK-OV-3 ovarian 104% | IGROV1 ovarian 104% | OVCAR-3 ovarian 110% | HS 578T breast 99.4% | NCI/ADR-RES ovarian 104% | T-47D breast 98.4%

C#CC[C@@H]1C[C@]2(C)[C@H]3CC[C@@H]4[C@H]5[C@H](C(=C)C)CC[C@]5(C(=O)O)CC[C@@]4(C)[C@]3(C)CC[C@H]2C(C)(C)[C@H]1O
active: OVCAR-4 ovarian -18.7% | OVCAR-3 ovarian -33.5%
inactive: RPMI-8226 leukemia 24.1% | OVCAR-8 ovarian 45.8% | OVCAR-5 ovarian 95.7% | SK-OV-3 ovarian 74.3% | IGROV1 ovarian 60.2% | HS 578T breast 33.4% | NCI/ADR-RES ovarian 44% | T-47D breast 51.1%

COc1ccc2c(c1)/C(=C1\S/C(=N/c3nnc(C)s3)NC1=O)C(=O)N2Cc1ccc(Cl)cc1
inactive: RPMI-8226 leukemia 40.3% | OVCAR-8 ovarian 52.2% | OVCAR-5 ovarian 90.5% | OVCAR-4 ovarian 44.7% | SK-OV-3 ovarian 70% | IGROV1 ovarian 41.9% | OVCAR-3 ovarian 42.2% | HS 578T breast 55.1% | NCI/ADR-RES ovarian 32% | T-47D breast 42%

O=C1CCC23OC(C(O)c4ccccc4N12)C1C(Br)=NOC13 (centres undefined)
inactive: RPMI-8226 leukemia 98.7% | OVCAR-8 ovarian 103% | OVCAR-5 ovarian 97.7% | OVCAR-4 ovarian 95.4% | SK-OV-3 ovarian 99% | IGROV1 ovarian 106% | OVCAR-3 ovarian 105% | HS 578T breast 106% | T-47D breast 102%
